Reference: PubChem BioAssay (NCATS)
Results filed as inconclusive are left out. The source made the active and inactive calls. The call rests on the fitted dose curve; in most records, active means well fitted cell-killing curve with a large enough effect; inconclusive means small, poorly fitted or top-dose-only effect, or effect the other way; inactive means no such curve, though single readings can be large or run the other way.

How the values were obtained:
[1] = Quantitative High-Throughput drug screen in 47 multiple myeloma cell lines against the NCATS MIPE library collection: OCIMY7_PLB cell viability assay (AID 1918987); further: nearly all actives have a fitted effect of over 65% in size
In short: (§1)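 Readout: median RLU from CellTiter-Glo after 5 min at room temperature. Preceding step was 48 h drug treatment of 500 cells/well at 37 °C, 5% CO2, with DMSO-only and media-only control wells.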

[2] = Quantitative High-Throughput drug screen in 47 multiple myeloma cell lines against the NCATS MIPE library collection: OPM1_PLB cell viability assay (AID 1918989); further: nearly all actives have a fitted effect of over 40% in size
In short: as §1

[3] = Quantitative High-Throughput drug screen in 47 multiple myeloma cell lines against the NCATS MIPE library collection: SKMM1_PLB cell viability assay (AID 1919863); conditions: SKMM1 myeloma viability, CellTiter-Glo ATP, 48 h; viability: active compounds read low; further: nearly all actives have a fitted effect of over 35% in size; on viability: series mostly up to about 46 µM
In short: as §1

[4] = Quantitative High-Throughput drug screen in 47 multiple myeloma cell lines against the NCATS MIPE library collection: U266_ATCC cell viability assay (AID 1919864); further: nearly all actives have a fitted effect of over 35% in size
In short: as §1

[5] = Quantitative High-Throughput drug screen in 47 multiple myeloma cell lines against the NCATS MIPE library collection: XG6_PLB cell viability assay (AID 1919865); further: nearly all actives have a fitted effect of over 40% in size
In short: as §1

[6] = Quantitative High-Throughput drug screen in 47 multiple myeloma cell lines against the NCATS MIPE library collection: UTMC2_PLB cell viability assay (AID 1919868); further: nearly all actives have a fitted effect of over 55% in size
In short: as §1

[7] = Quantitative High-Throughput drug screen in 47 multiple myeloma cell lines against the NCATS MIPE library collection: PE2_PLB cell viability assay (AID 1919869); further: nearly all actives have a fitted effect of over 35% in size
In short: as §1

[8] = Quantitative High-Throughput drug screen in 47 multiple myeloma cell lines against the NCATS MIPE library collection: OCIMY5_PLB cell viability assay (AID 1918988); further: nearly all actives have a fitted effect of over 65% in size
In short: as §1

[9] = Quantitative High-Throughput drug screen in 47 multiple myeloma cell lines against the NCATS MIPE library collection: VP6_DJ cell viability assay (AID 1919867); further: nearly all actives have a fitted effect of over 40% in size
In short: as §1

[10] = Quantitative High-Throughput drug screen in 47 multiple myeloma cell lines against the NCATS MIPE library collection: XG1_PLB cell viability assay (AID 1919866); further: nearly all actives have a fitted effect of over 35% in size
In short: as §1
Potency means the concentration at half of the fitted maximal effect.

COc1cc([C@@H]2c3cc4c(cc3[C@H](O)[C@H]3COC(=O)[C@H]23)OCO4)cc(OC)c1OC
inactive: Potency [1] | Potency [2] | viability [3] 65.8% | Potency [4] | Potency [5] | Potency [6] | Potency [7]

OCc1ccc(-c2nn(Cc3ccccc3)c3ccccc23)o1
inactive: Potency [7]
active: Potency [8] 16.6 µM | Potency [2] 18.7 µM | Potency [3] 5.9 µM

CCOCC(O)COc1ccc(NC(=O)CC[S+](C)C)cc1 (centres undefined)
inactive: Potency [8] | Potency [2] | viability [3] 111% | Potency [5] | Potency [9] | Potency [6] | Potency [7]

CCOC(=O)[C@H](CCc1ccccc1)N[C@H]1CCc2ccccc2N(CC(=O)O)C1=O
active: Potency [8] 23.5 µM | Potency [2] 16.6 µM | Potency [4] 18.7 µM | Potency [5] 14.8 µM | Potency [9] 18.7 µM | Potency [6] 29.6 µM | Potency [7] 20.9 µM

CC(C)OC(=O)OCOP(=O)(CO[C@H](C)Cn1cnc2c(N)ncnc21)OCOC(=O)OC(C)C
active: Potency [8] 3.72 µM | Potency [4] 16.6 µM
inactive: Potency [2]

CN(CCOc1ccc(CC2SC(=O)NC2=O)cc1)c1ccccn1 (centres undefined)
active: Potency [8] 1.05 µM | Potency [4] 16.6 µM
inactive: Potency [2] | viability [3] 112% | Potency [5] | Potency [10] | Potency [7]

O[C@@H](CNC[C@H](O)[C@H]1CCc2cc(F)ccc2O1)[C@@H]1CCc2cc(F)ccc2O1
active: Potency [8] 20.9 µM | Potency [2] 26.4 µM | Potency [3] 18.7 µM | Potency [4] 26.4 µM | Potency [5] 13.2 µM | Potency [10] 20.9 µM | Potency [9] 14.8 µM | Potency [6] 20.9 µM | Potency [7] 26.4 µM

Cc1cc(NS(=O)(=O)c2ccc(N)cc2)no1
inactive: Potency [2] | viability [3] 140% | Potency [9] | Potency [7]
active: Potency [1] 16.6 µM | Potency [4] 10.5 µM

CC[C@H](NC(C)C)[C@H](O)c1ccc(O)c2[nH]c(=O)ccc12
active: Potency [8] 0.0833 µM
inactive: Potency [2] | Potency [4] | Potency [5] | Potency [10] | Potency [6]

OC(Cn1cncn1)(Cn1cncn1)c1ccc(F)cc1F
inactive: Potency [8] | Potency [2] | Potency [4] | Potency [5] | Potency [10] | Potency [9] | Potency [6] | Potency [7]

CC(C)(C)C(=O)OCOP(=O)(COCCn1cnc2c(N)ncnc21)OCOC(=O)C(C)(C)C
active: Potency [8] 1.87 µM | Potency [2] 6.62 µM | Potency [3] 20.9 µM | Potency [4] 0.332 µM | Potency [5] 0.469 µM | Potency [6] 0.526 µM | Potency [7] 0.187 µM

O=C(NCC1CN(c2ccc(N3CCOCC3=O)cc2)C(=O)O1)c1ccc(Cl)s1 (centres undefined)
inactive: Potency [1] | Potency [2] | viability [3] 135% | Potency [4] | Potency [5] | Potency [10] | Potency [6] | Potency [7]

CCCOc1ccc(C(=O)OCCN(CC)CC)cc1N
inactive: Potency [8] | Potency [2] | viability [3] 118% | Potency [5] | Potency [10] | Potency [6] | Potency [7]

Cc1nnc(NS(=O)(=O)c2ccc(N)cc2)s1
active: Potency [2] 14.8 µM | Potency [4] 14.8 µM | Potency [5] 1.87 µM | Potency [10] 1.32 µM | Potency [9] 0.187 µM
inactive: Potency [7]

COC(c1ccccc1)(c1ccccc1)[C@H](Oc1nc(C)cc(C)n1)C(=O)O
inactive: Potency [2] | Potency [4] | Potency [5] | Potency [6] | Potency [7]

Nc1ccc(S(=O)(=O)Nc2ccccn2)cc1
inactive: Potency [2] | Potency [5] | Potency [10] | Potency [7]

CC(N)C12CC3CC(CC(C3)C1)C2 (centres undefined)
inactive: viability [3] 118% | Potency [5] | Potency [10] | Potency [7]

CCOC(=O)c1ccc(C#Cc2ccc3c(c2)C(C)(C)CCS3)nc1
inactive: viability [3] 115% | Potency [7]

O=c1cc(O)c(Cl)c[nH]1
inactive: Potency [2] | Potency [7]
active: Potency [4] 5.9 µM | Potency [5] 1.87 µM | Potency [10] 3.72 µM | Potency [9] 0.132 µM

O=S(=O)(c1cccc2cnccc12)N1CCCNCC1
active: Potency [5] 20.9 µM | Potency [9] 18.7 µM
inactive: viability [3] 125% | Potency [4]

CC(=O)[C@H]1CC[C@H]2[C@@H]3CC=C4C[C@@H](O)CC[C@]4(C)[C@H]3CC[C@]12C
inactive: Potency [2] | viability [3] 123% | Potency [5] | Potency [10] | Potency [7]

O=c1oc2c(O)c(O)cc3c(=O)oc4c(O)c(O)cc1c4c23
inactive: Potency [2] | Potency [4] | Potency [7]

CCC(C)(C)c1ccc(CC(C)CN2C[C@@H](C)O[C@@H](C)C2)cc1 (some centres undefined)
inactive: Potency [6]
active: Potency [9] 16.6 µM

CCN(CC)CC#CCOC(=O)C(O)(c1ccccc1)C1CCCCC1 (centres undefined)
inactive: Potency [5] | Potency [10] | Potency [6] | Potency [7]

NCCCC(O)(P(=O)(O)O)P(=O)(O)O
inactive: Potency [2] | viability [3] 137% | Potency [10] | Potency [7]

O=C(O)c1ccc(-n2nc(-c3ccccc3O)nc2-c2ccccc2O)cc1
active: Potency [2] 23.5 µM | Potency [5] 20.9 µM

CC(=O)[C@H]1CC[C@H]2[C@@H]3CCC4=CC(=O)CC[C@]4(C)[C@H]3CC[C@]12C
active: Potency [2] 8.33 µM | Potency [9] 7.43 µM
